Experimental data reported in the supplement of paper PMC6555819.

Assays:
Experiment in all cases: PBM binding z-score (relative to random genomic background probes); higher = stronger binding; sequences stand for … in GC…GCGATTGACAGCGTAGAATGAAGG
[1] = system: FXR:RXRa (NR concentration 270 nM, RXRa partner concentration 90 nM)
How it was run: (§1)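 Custom Agilent 4×180K protein-binding microarrays carried double-stranded probes, each with a 34-nt variable region. These regions held direct-repeat seeds, single-nucleotide variants, half-site ablations and random human genomic background sequences. Ligand-free nuclear receptor dimers were incubated on the arrays for 1 h, antibodies against each partner (one per run) detected binding, and scanned fluorescence was regression-normalized. Binding z-scores take the random background probes as reference.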

[2] = system: LXRa:RXRa (NR concentration 270 nM, RXRa partner concentration 90 nM)
How it was run: as §1

[3] = system: LXRa homodimer (NR concentration 270 nM)
How it was run: as §1

[4] = system: LXRb:RXRa (NR concentration 270 nM, RXRa partner concentration 90 nM)
How it was run: as §1

[5] = system: LXRb homodimer (NR concentration 270 nM)
How it was run: as §1

[6] = system: PPARa:RXRa (NR concentration 270 nM, RXRa partner concentration 90 nM)
How it was run: as §1

[7] = system: PPARg:RXRa (NR concentration 180 nM, RXRa partner concentration 90 nM)
How it was run: as §1

[8] = system: PPARg:RXRa 270nM:90nM, anti-RXR (NR concentration 270 nM, RXRa partner concentration 90 nM)
How it was run: as §1

[9] = system: PPARg:RXRa 30nM:10nM, anti-RXR (NR concentration 30 nM, RXRa partner concentration 10 nM)
How it was run: as §1

[10] = system: PPARg:RXRa 90nM:30nM, anti-RXR (NR concentration 90 nM, RXRa partner concentration 30 nM)
How it was run: as §1

[11] = system: PPARg:RXRa DBDmut IVT, anti-RXR (DBD mutation: RXRa K156A/R161A, NR concentration 270 nM, RXRa partner concentration 90 nM)
How it was run: as §1

[12] = system: PPARg:RXRa IVT, anti-PPARg (NR concentration 270 nM, RXRa partner concentration 90 nM)
How it was run: as §1

[13] = system: PPARg DBDmut:RXRa IVT, anti-PPARg (DBD mutation: PPARg1 K132A/R137A, NR concentration 270 nM, RXRa partner concentration 90 nM)
How it was run: as §1

[14] = system: PPARg DBDmut IVT, anti-PPARg (DBD mutation: PPARg1 K132A/R137A, NR concentration 270 nM)
How it was run: as §1

[15] = system: PPARg homodimer (NR concentration 180 nM)
How it was run: as §1

[16] = system: PXR:RXRa (NR concentration 270 nM, RXRa partner concentration 90 nM)
How it was run: as §1

[17] = system: PXR homodimer (NR concentration 270 nM)
How it was run: as §1

[18] = system: RARa:RXR (NR concentration 270 nM, RXRa partner concentration 90 nM)
How it was run: as §1

[19] = system: RARa homodimer (NR concentration 270 nM)
How it was run: as §1

[20] = system: RARb:RXRa (NR concentration 270 nM, RXRa partner concentration 90 nM)
How it was run: as §1

Sequence | PBM binding z-score [1] | PBM binding z-score [2] | PBM binding z-score [3] | PBM binding z-score [4] | PBM binding z-score [5] | PBM binding z-score [6] | PBM binding z-score [7] | PBM binding z-score [8] | PBM binding z-score [9] | PBM binding z-score [10] | PBM binding z-score [11] | PBM binding z-score [12] | PBM binding z-score [13] | PBM binding z-score [14] | PBM binding z-score [15] | PBM binding z-score [16] | PBM binding z-score [17] | PBM binding z-score [18] | PBM binding z-score [19] | PBM binding z-score [20]
TCTCGGAGGACCCGAAGGTCAGAGCTTTCCAGAG | 0.805 | 0.637 | -0.12 | 0.902 | -1.45 | 1.69 | 0.0649 | 1.18 | 1.64 | 1.63 | 0.809 | -0.16 | -1.17 | -1.31 | 0.165 | 1.42 | -0.264 | 1.89 | -0.281 | 2.35
CCAGACAGGTGAGAAGTTAACTCAGCCTCGATTA | -0.198 | -0.285 | -0.173 | 0.0436 | -0.306 | 0.706 | 0.596 | 1.25 | -0.0978 | 0.58 | 0.968 | 0.347 | -0.638 | -0.46 | 0.326 | -0.109 | 0.36 | 0.0412 | 0.721 | 0.4
CTCGAAAGGTCGGTGGAGGTGAGTATACGGATAA | 2.34 | 1.77 | -0.129 | 1.41 | -0.0636 | 2.82 | 0.577 | 1.22 | 0.0571 | 0.88 | 0.0934 | 0.827 | 1.01 | -0.175 | 1.03 | 2.39 | -0.0117 | 2.63 | 0.0288 | 2.89
ACTATTAGTTGACCTAGGGCAACCGATACGACGC | 1.76 | 2.47 | 2.09 | 2.31 | 1.09 | 2.52 | 1.71 | 1.48 | 0.386 | 0.958 | 1.31 | 2.56 | 0.917 | 1.25 | 1.64 | 2.05 | 0.901 | 2.79 | 0.637 | 2.18
TCAGACAGGTGAAGATAACTCAGGTACGCAGTCG | 0.856 | 0.897 | 0.162 | 1.04 | -0.112 | 1.39 | 1.09 | 2.31 | 3.92 | 2.92 | 2.79 | 0.984 | 0.555 | 0.567 | 0.861 | 0.46 | 0.241 | 0.891 | 0.4 | 1.1
CCTTACGGATCAAGGTTATAGCACGGGTGGTACG | 0.336 | 0.57 | 0.38 | 0.5 | 0.21 | 0.917 | 0.684 | 0.188 | -0.114 | 0.0556 | -0.655 | 0.0573 | -0.059 | 0.154 | 0.562 | 0.548 | 0.798 | 0.636 | 1.03 | 0.891
CAAACTAGGTCACCGGAAGGTCAAAGACCGCATG | 5.97 | 5.91 | 4.14 | 4.91 | 1.03 | 6.19 | 9.78 | 7.64 | 5.86 | 7.65 | 8.27 | 8.78 | 2.33 | 1.54 | 7.7 | 5.6 | 1.46 | 7.13 | 2.64 | 5.2
TCTAGCAGACCAGAGGGTCACTCAAGAGGTACGG | 0.955 | 0.817 | -0.662 | 1.1 | -1.39 | 2.15 | 0.882 | 1.31 | 1.8 | 1.61 | 0.667 | -0.0326 | -0.965 | -2.06 | 0.364 | 1.38 | -0.694 | 1.85 | -0.734 | 1.81
CTCGAAAGGTCGTGCTCAGGTGAGTAAACCAAAC | 5.29 | 3.87 | 0.151 | 3.25 | 0.181 | 4.92 | 2.7 | 4.18 | 0.732 | 2.6 | 0.815 | 1.96 | 0.213 | 0.0254 | 1.55 | 3.34 | 0.175 | 4.18 | 0.14 | 3.98
CCAGACAGGTTAGAAGGTAACTCAGCCTCGATTA | 0.224 | 0.466 | 0.473 | 0.483 | 0.172 | 0.816 | 0.402 | 0.288 | -0.236 | 0.116 | 0.311 | 0.0619 | -0.119 | -0.234 | 1.19 | 0.328 | 0.257 | 0.828 | 0.903 | 0.829
CCGACTGGGGCAAAGGTTATCATACTCAGTACGA | 1.81 | 1.66 | 0.176 | 1.87 | -1.04 | 5.54 | 10.5 | 9.03 | 8.6 | 9.34 | 4.35 | 5.85 | -0.186 | 0.138 | 2.13 | 2.11 | -0.0954 | 3.14 | -0.00422 | 2.08
GGAACGAGGGCAAAGTTGATAGCCTCTGTCGACG | 1.19 | 0.817 | -0.461 | 0.459 | -0.828 | 3.93 | 6.54 | 7.37 | 5.66 | 7.65 | 4.2 | 4.33 | -0.184 | -0.449 | 0.223 | 1.1 | -0.21 | 1.37 | -0.637 | 2.24
ATCGAAAGGTCGTGAGGCGAGTATACAGAAAGGC | 5.83 | 4.11 | 0.273 | 3.21 | 0.391 | 5.07 | 3.85 | 4.18 | 1.56 | 2.61 | 0.466 | 1.91 | 1.82 | 1 | 1.5 | 2.96 | 0.0504 | 3.69 | 0.41 | 4.1
ATATGTAGGTTATCTGGTCATTCAGTTTGCGCAT | 1.2 | 1.28 | 1.15 | 1.21 | 0.901 | 3.58 | 5.56 | 4.79 | 2.32 | 4.3 | 7.43 | 7.03 | 4.79 | 3.41 | 2.41 | 1.26 | 1.14 | 0.738 | 1.75 | 1.42
